This note sets out measurements from the supplement of paper PMC10849652.

Of roughly 8,800 targets only a part is listed; those with a hit were picked by preference. About 0.5% of all pairs of compound and target were hits. Values without a mark were called inactive.

Sequence of UniProt Q53G59 (Q53G59 whole entry, looked up): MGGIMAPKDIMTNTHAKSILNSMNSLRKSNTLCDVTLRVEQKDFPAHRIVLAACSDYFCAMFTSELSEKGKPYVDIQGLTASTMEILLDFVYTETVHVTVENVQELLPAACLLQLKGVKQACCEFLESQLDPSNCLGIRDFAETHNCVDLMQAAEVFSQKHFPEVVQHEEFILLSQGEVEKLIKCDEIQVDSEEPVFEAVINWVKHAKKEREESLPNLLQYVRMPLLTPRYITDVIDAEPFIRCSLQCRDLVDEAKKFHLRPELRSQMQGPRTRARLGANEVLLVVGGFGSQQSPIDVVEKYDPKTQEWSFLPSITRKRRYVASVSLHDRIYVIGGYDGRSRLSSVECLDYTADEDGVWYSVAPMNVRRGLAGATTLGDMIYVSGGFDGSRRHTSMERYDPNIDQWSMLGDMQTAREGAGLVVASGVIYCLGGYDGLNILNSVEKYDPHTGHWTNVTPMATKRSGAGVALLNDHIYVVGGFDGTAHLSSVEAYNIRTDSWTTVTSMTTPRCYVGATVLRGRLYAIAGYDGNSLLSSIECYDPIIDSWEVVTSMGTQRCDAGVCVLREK
Sequence of UniProt Q8N5J2 (Q8N5J2 whole entry, looked up): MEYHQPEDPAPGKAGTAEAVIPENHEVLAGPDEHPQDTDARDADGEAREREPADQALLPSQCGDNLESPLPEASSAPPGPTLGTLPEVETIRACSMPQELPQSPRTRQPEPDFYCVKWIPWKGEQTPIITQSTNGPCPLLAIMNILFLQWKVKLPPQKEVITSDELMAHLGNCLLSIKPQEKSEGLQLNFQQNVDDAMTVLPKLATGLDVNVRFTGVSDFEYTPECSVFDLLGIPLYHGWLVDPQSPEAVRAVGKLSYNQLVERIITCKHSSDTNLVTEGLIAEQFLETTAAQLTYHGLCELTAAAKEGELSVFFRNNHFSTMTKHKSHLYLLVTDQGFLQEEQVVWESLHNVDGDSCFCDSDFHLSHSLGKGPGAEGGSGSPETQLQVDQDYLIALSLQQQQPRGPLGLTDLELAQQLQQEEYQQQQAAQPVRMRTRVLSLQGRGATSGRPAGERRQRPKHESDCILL
Sequence of UniProt Q6ZRQ5 (Q6ZRQ5 whole entry, looked up): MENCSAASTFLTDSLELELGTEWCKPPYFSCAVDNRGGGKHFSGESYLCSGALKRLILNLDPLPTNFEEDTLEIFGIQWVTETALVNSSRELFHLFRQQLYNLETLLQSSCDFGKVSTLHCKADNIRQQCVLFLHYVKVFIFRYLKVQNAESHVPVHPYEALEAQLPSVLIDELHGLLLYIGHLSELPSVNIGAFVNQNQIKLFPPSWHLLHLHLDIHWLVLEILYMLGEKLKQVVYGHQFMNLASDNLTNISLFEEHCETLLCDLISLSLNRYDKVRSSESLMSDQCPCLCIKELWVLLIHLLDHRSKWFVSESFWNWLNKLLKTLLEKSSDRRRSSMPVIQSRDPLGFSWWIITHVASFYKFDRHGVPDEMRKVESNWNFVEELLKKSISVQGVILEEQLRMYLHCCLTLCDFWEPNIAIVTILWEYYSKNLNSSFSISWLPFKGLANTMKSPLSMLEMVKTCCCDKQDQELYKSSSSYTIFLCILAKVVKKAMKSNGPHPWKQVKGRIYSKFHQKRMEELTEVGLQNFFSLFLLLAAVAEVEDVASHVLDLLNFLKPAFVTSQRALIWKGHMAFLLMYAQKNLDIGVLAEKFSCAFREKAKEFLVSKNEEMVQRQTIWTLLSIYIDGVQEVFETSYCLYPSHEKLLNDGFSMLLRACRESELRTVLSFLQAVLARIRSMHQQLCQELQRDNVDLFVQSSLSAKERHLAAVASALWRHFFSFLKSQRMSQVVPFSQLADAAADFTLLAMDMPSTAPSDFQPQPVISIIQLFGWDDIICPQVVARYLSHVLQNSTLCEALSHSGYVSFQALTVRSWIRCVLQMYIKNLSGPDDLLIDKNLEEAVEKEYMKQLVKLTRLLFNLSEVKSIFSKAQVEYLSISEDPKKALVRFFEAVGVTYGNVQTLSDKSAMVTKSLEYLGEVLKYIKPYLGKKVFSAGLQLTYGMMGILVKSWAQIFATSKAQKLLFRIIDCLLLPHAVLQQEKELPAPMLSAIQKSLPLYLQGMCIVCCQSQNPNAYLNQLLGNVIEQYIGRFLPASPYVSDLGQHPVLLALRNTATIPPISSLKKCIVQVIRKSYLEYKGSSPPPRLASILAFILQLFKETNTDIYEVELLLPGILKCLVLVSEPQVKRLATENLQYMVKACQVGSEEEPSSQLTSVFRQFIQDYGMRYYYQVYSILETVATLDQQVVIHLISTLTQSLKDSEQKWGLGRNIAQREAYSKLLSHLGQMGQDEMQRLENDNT
Sequence of UniProt O00522 (O00522 whole entry, looked up): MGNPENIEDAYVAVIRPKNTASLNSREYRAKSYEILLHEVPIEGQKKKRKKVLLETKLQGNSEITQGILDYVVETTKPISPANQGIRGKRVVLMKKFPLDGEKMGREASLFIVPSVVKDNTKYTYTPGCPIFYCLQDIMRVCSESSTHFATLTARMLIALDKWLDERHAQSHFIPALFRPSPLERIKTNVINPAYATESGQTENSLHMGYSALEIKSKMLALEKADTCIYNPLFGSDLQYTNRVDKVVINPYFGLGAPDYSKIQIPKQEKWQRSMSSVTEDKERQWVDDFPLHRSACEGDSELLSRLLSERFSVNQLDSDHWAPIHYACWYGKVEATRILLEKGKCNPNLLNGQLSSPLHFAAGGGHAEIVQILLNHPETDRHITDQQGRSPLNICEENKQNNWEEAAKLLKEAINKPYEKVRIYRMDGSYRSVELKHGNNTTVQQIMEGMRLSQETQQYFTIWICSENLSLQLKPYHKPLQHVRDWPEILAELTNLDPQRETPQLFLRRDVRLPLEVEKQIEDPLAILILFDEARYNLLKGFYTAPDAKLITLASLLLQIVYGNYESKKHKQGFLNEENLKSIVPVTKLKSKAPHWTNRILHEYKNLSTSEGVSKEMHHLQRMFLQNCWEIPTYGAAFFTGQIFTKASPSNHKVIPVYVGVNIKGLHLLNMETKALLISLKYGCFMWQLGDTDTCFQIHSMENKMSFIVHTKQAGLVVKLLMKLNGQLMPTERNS
Sequence of UniProt Q9BTE3 (Q9BTE3 whole entry, looked up): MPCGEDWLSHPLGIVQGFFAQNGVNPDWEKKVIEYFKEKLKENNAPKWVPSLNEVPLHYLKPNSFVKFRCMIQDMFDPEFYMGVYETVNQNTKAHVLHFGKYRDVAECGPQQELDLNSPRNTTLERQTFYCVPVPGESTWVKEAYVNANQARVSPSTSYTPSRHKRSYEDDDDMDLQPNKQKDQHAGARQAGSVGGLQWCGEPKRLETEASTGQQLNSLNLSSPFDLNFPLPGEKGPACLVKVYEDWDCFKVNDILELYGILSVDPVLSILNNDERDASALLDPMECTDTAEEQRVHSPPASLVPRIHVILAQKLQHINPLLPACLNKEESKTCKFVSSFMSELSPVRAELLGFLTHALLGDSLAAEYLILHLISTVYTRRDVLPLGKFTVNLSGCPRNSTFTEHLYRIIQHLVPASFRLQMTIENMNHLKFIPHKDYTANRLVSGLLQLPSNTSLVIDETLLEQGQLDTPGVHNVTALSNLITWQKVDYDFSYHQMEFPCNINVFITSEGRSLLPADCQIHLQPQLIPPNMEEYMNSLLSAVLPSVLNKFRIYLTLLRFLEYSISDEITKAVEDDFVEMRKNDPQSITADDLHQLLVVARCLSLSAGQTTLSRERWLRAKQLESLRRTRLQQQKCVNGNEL
Sequence of UniProt Q9H204 (Q9H204 whole entry, looked up): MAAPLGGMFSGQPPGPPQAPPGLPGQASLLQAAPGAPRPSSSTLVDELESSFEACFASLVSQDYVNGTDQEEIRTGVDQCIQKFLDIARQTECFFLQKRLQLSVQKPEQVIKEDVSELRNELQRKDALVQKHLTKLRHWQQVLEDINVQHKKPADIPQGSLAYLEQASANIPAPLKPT
Sequence of UniProt P27816 (P27816 whole entry, looked up): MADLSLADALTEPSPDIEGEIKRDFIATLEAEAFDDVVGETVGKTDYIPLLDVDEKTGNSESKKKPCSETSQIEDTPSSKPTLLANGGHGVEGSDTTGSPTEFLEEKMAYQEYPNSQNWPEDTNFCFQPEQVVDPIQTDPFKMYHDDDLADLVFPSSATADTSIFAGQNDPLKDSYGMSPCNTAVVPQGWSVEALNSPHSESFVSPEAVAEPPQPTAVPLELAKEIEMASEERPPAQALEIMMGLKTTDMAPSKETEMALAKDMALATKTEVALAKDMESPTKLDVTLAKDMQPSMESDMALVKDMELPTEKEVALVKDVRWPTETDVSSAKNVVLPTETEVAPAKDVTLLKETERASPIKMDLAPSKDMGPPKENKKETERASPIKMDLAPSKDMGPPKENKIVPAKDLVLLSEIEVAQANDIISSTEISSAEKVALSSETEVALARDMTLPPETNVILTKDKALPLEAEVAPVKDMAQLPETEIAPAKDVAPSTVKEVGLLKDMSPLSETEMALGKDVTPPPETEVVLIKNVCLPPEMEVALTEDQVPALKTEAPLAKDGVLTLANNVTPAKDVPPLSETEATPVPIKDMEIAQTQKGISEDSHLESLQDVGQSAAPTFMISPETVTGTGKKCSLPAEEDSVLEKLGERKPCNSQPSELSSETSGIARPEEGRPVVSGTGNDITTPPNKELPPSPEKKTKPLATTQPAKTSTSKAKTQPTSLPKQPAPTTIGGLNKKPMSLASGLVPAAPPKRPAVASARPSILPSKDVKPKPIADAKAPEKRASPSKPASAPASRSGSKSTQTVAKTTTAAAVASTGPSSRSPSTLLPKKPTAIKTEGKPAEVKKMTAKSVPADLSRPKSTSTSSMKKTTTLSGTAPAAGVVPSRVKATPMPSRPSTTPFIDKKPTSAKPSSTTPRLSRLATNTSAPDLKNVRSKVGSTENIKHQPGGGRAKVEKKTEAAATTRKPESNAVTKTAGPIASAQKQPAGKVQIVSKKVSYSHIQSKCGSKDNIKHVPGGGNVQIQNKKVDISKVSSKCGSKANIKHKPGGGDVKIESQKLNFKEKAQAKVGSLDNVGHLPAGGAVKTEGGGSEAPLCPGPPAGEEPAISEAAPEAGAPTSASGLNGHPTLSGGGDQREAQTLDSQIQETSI

Compound in the first assay: COc1cc(Nc2ncc3c(n2)-c2ccc(Cl)cc2C(c2c(F)cccc2OC)=NC3)ccc1C(=O)O [alisertib]
Kind of assay: log2 fold change, soluble protein after heating vs DMSO (PISA); higher = thermal stabilisation; K562 lysate, 10 uM; active = over 0.2 and 3.5 SD of the protein, either way, in both replicates (recomputed). The method, boiled down:
(§1)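 A 30 min treatment with 10 μM compound was applied to crude K562 extract at 1 mg/mL protein in PBS pH 7.4 with 1 mM MgCl2. Heating for 3 min spanned 48°C-58°C, after which aliquots were pooled, adjusted to 0.5% NP-40 at 4°C and spun at 21,000xg for 90 min. TMTpro 16plex LC-MS/MS of the supernatant, with channel sums equalised, gave values recorded as log-two fold change in thermal stability against solvent controls, from duplicates.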
For the target MARCHF6 (UniProt O60337), the log2 fold change was -0.321.

Regarding MAPK3 (UniProt H0YEX6), the log2 fold change was -0.128.

Turning to METTL21A (UniProt Q8WXB1), the log2 fold change is 0.004.

Consider KLHL12 isoform 2 (UniProt Q53G59), for which the log2 fold change is 0.023.

For MME (UniProt P08473), the log2 fold change is -0.079.

With LIMK1 (UniProt P53667), the log2 fold change was -0.261.

As to MEX3A (UniProt A1L020), the log2 fold change is -0.097.

MAPK12 (UniProt P53778): the log2 fold change is -0.114.

Regarding MCUB (UniProt Q9NWR8), the log2 fold change is 0.121.

Consider MMS22L (UniProt Q6ZRQ5), for which the log2 fold change is -0.004.

For the target MRC2 (UniProt Q9UBG0), the log2 fold change was -0.075.

On to LY6E (UniProt Q16553), for which the log2 fold change was 0.029.

MED28 (UniProt Q9H204): the log2 fold change is 0.011.

With MCMBP isoform 2 (UniProt Q9BTE3), the log2 fold change is 0.067.

With LGALS3BP (UniProt Q08380), the log2 fold change is -0.074.

Turning to MAP3K6 (UniProt O95382), the log2 fold change is 0.026.

MINDY1 isoform 3 (UniProt Q8N5J2): the log2 fold change is 0.001.

As to KRIT1 (UniProt O00522), the log2 fold change is 0.038.

On to KIF21A (UniProt H0YI78), for which the log2 fold change was -0.003.

Consider MAPKAP1 (UniProt Q9BPZ7), for which the log2 fold change is -0.094.

On to MAP4 isoform 5 (UniProt P27816), for which the log2 fold change is 0.047.

Regarding MRPL22 (UniProt Q9NWU5), the log2 fold change is -0.003.

Compound in a further assay: COc1cc2nc(-c3cc(F)ccc3O)nc(N[C@@H]3CNC[C@H]3C(C)(C)O)c2cc1OC
The description is as above. The method in brief:
as §1
For MAP4K4 isoform 3 (UniProt O95819), the log2 fold change was 0.035.

Take MARCHF6 (UniProt O60337): the log2 fold change was 0.008.

As for METTL21A (UniProt Q8WXB1), the log2 fold change is 0.011.

Regarding KIF18B (UniProt Q86Y91), the log2 fold change is 0.046.

Take KLHL12 isoform 2 (UniProt Q53G59): the log2 fold change is 0.086.

For KRAS isoform 2 (UniProt P01116), the log2 fold change is 0.019.

As for MAPK7 (UniProt Q13164), the log2 fold change is 0.157.

As to MME (UniProt P08473), the log2 fold change was -0.018.

As to LIMK1 (UniProt P53667), the log2 fold change is -0.203.

Regarding MCUB (UniProt Q9NWR8), the log2 fold change was -0.062.

In the case of LEPROT (UniProt O15243), the log2 fold change was 0.022.

MMS22L (UniProt Q6ZRQ5): the log2 fold change was 0.055.

In the case of LY6E (UniProt Q16553), the log2 fold change is 0.016.

Turning to MED28 (UniProt Q9H204), the log2 fold change is -0.024.

Take MCMBP isoform 2 (UniProt Q9BTE3): the log2 fold change is -0.091.

For LGALS3BP (UniProt Q08380), the log2 fold change is 0.092.

Turning to LRP1 (UniProt Q07954), the log2 fold change was 0.034.

Regarding LRRIQ1 (UniProt Q96JM4), the log2 fold change is -0.037.

As for MINDY1 isoform 3 (UniProt Q8N5J2), the log2 fold change is 0.103.

For the target KRIT1 (UniProt O00522), the log2 fold change is -0.055.

Consider KIF21A (UniProt H0YI78), for which the log2 fold change is 0.029.

Regarding MAP4 isoform 5 (UniProt P27816), the log2 fold change was -0.028.

With LRRC7 (UniProt Q96NW7), the log2 fold change was -0.016.

Turning to MRPL22 (UniProt Q9NWU5), the log2 fold change is -0.052.

With MAP4K4 isoform 6 (UniProt O95819), the log2 fold change is -0.058.

Compound in a further assay: COc1cc2ncnc(Nc3ccc(F)c(Cl)c3)c2cc1OCCCN1CCOCC1 [gefitinib]
The description is as above. The method, boiled down: as §1
For MAP4K4 isoform 3 (UniProt O95819), the log2 fold change is -0.051.

MARCHF6 (UniProt O60337): the log2 fold change was 0.019.

Turning to MAPK3 (UniProt H0YEX6), the log2 fold change is -0.016.

Take METTL21A (UniProt Q8WXB1): the log2 fold change was -0.028.

Regarding KLHL12 isoform 2 (UniProt Q53G59), the log2 fold change is -0.048.

For MME (UniProt P08473), the log2 fold change was 0.066.

For the target LIMK1 (UniProt P53667), the log2 fold change was 0.106.

Consider MEX3A (UniProt A1L020), for which the log2 fold change was 0.207.

With MAPK12 (UniProt P53778), the log2 fold change is -0.057.

Take MCUB (UniProt Q9NWR8): the log2 fold change is -0.046.

On to MMS22L (UniProt Q6ZRQ5), for which the log2 fold change is 0.035.

For MRC2 (UniProt Q9UBG0), the log2 fold change was 0.046.

With LY6E (UniProt Q16553), the log2 fold change is -0.013.

For MED28 (UniProt Q9H204), the log2 fold change was -0.217.

For MCMBP isoform 2 (UniProt Q9BTE3), the log2 fold change is -0.082.

Turning to LGALS3BP (UniProt Q08380), the log2 fold change was 0.019.

As for MAP3K6 (UniProt O95382), the log2 fold change was -0.022.

For MINDY1 isoform 3 (UniProt Q8N5J2), the log2 fold change is 0.134.

For the target KRIT1 (UniProt O00522), the log2 fold change is 0.029.

With KIF21A (UniProt H0YI78), the log2 fold change was -0.1.

MAPKAP1 (UniProt Q9BPZ7): the log2 fold change was 0.07.

On to MAP4 isoform 5 (UniProt P27816), for which the log2 fold change was 0.039.

As to MRPL22 (UniProt Q9NWU5), the log2 fold change is -0.051.
